Laboratory results: PMC4552634, “A New Set of Chemical Starting Points with Plasmodium falciparum Transmission-Blocking Potential for Antimalarial Drug Discovery” (PLoS ONE, 2015)
The campaign covered roughly 13,000 compounds. About 3,200 (25%) showed an effect of 50% or more. Some of the results follow.

test system: P. falciparum stage V gametocytes; set-up: BacTiter-Glo ATP luminescence viability of purified stage V gametocytes in 384-well plates, per cent inhibition versus DMSO; conditions: 48 h, 5 µM; inhibitor

Point of comparison: `Cc1ccccc1CN1CCCN(Cc2ccc(C(=O)Nc3ccc(C(C)(C)C)cc3)cc2)CC1` [TCMDC-136429], “% Inhibition” value -4.144%. Against it:
- Cc1ccc(NC(=O)NC2CCN(c3ccnc4cc(Cl)ccc34)CC2)cc1 [TCMDC-133571] — lower, -34.41%
- CNS(=O)(=O)Cc1ccc(Nc2nccc(Nc3cccc4c3cnn4C(=O)Nc3ccccc3)n2)cc1 [TCMDC-136315] — higher, 19.26%
- Cc1cc(Br)c(OCCCON2C(N)=NC(N)=NC2(C)C)c(Br)c1 [TCMDC-131365] — higher, 37.66%
- Cc1nc2c(c(C)nn2C(C)(C)C)c(C)c1CCC(=O)Nc1ccc(CN2CCCC2)cc1 [TCMDC-124397] — lower, -7.615%
- COC(=O)c1ccc(Nc2nccc(Nc3ccc(Oc4ccccc4)cc3)n2)cc1 [TCMDC-138560] — lower, -28.54%
- COc1cccc(Nc2nc(C)cc(NCc3ccc(-n4ccnc4)cc3)n2)c1 [TCMDC-133450] — higher, 43.61%
- Cc1cc(N(C)C)nc(Nc2ccc(NC(=O)c3ccccc3F)cc2)n1 [TCMDC-124725] — higher, 4.015%
- Cc1cc(Cl)c(S(=O)(=O)NC2CCCC2)cc1OCC(=O)NC1CCCCC1 [TCMDC-124353] — higher, 26.39%
- Fc1cccc(COc2ccc(Nc3ncnc4ccc(-c5nnc(C(F)(F)F)o5)cc34)cc2Cl)c1 [TCMDC-138162] — lower, -34.34%
- COc1ccc2nc(C)cc(NN=Cc3ccc(F)cc3)c2c1 [TCMDC-123973] — higher, 111.2%
- Cc1cc(NN=Cc2ccc(F)cc2)c2cccc(C)c2n1 [TCMDC-142082] — higher, 83.37%
- COc1ccc2nc(C)cc(NN=Cc3cccc(F)c3)c2c1 [TCMDC-142084] — higher, 32.42%
- Cc1cc(NN=Cc2cccc(F)c2)c2cccc(C)c2n1 [TCMDC-142081] — lower, -19.79%
- Cc1cc(NN=Cc2ccccc2F)c2cccc(C)c2n1 [TCMDC-142068] — lower, -42.7%
- COc1ccc2c(NN=Cc3cccc(F)c3)cc(C)nc2c1 [TCMDC-142085] — higher, 106.9%
- CCCC(=O)Nc1ccc(OCCCCN(CC(C)(C)C)c2ccc(C#N)c(C(F)(F)F)c2)cc1 [TCMDC-132784] — higher, -2.311%
- O=C(Nc1ccc(-c2nc3ccccc3[nH]2)cc1)c1cccc([N+](=O)[O-])c1 [TCMDC-123637] — lower, -11.52%
- Cc1n[nH]c2ccc(-c3ccc4nccc(N5CCC(N)CC5)c4c3)cc12 [TCMDC-134315] — higher, 105.4%
- O=S(=O)(Nc1ccc2nccc(N3CCNCC3)c2c1)c1ccc(-c2ccccc2)cc1 [TCMDC-139546] — higher, 12.57%
- Clc1ccc2nccc(N3CCC(CN4CCC(c5c[nH]c6ccccc56)CC4)CC3)c2c1 [TCMDC-134281] — higher, 0.1691%
- CCn1c(-c2ccccc2)cc2nnc3ccccc3c21 [TCMDC-138220] — higher, 3.318%
- CCN1CCN(c2ccc(Nc3c4ccccc4nc4ccccc34)cc2)CC1 [TCMDC-124255] — higher, 96.72%
- CCN1CCN(CCCCNc2c3ccccc3nc3ccccc23)CC1 [TCMDC-137570] — higher, 80.96%
- CC[C@H](NC(=O)c1c(CCCN2CCN(c3ccccc3)CC2)c(-c2ccccc2)nc2cc(O)ccc12)c1ccccc1 [TCMDC-139302] — higher, 9.444%
- CCN1CCN(CCCNc2c3ccccc3nc3ccccc23)CC1 [TCMDC-137546] — higher, 84.24%
- CN1CCN(c2ccc(Nc3c4ccccc4nc4ccccc34)cc2)CC1 [TCMDC-123912] — higher, 39.23%
- CCN1CCN(CCNc2c3ccccc3nc3ccccc23)CC1.Cl [TCMDC-137545] — higher, 85.19%
- Cc1ccc(Nc2nc(C)cc(N3CCN(c4ccccc4)CC3)n2)cc1 [TCMDC-125308] — lower, -56.11%
- Oc1cc2c(cc1CN1CCN(Cc3ccc(Cl)s3)CC1)CCC2 [TCMDC-124882] — lower, -46.75%
- CCCc1ccc(N2C(N)=NC(N)=NC2(C)C)cc1 [TCMDC-137706] — higher, 5.239%
- Cc1cc2c(cc1C(F)(F)F)N(C(=O)Nc1cc(C(=O)NC3CCN(Cc4ccccc4)C3)cc(C(F)(F)F)c1)CC2 (centres unmarked) [TCMDC-139921] — higher, 12.41%
- Oc1ccc(-c2nc3c4cc(I)ccc4c4ccc(I)cc4c3[nH]2)cc1 [TCMDC-124199] — lower, -25%
- N#Cc1ccc2nc(-c3cc(-c4cccc(F)c4)cnc3N)[nH]c2c1 [TCMDC-133133] — lower, -54.5%
- N#Cc1ccc(N2CCN(Cc3cccc(-c4cccc(-c5nc6cc(F)ccc6[nH]5)c4)c3)CC2)nc1.O=C(O)C(F)(F)F [TCMDC-133109] — lower, -21.69%
- Clc1ccc(Cc2nc3ccccc3[nH]2)cc1Cl [TCMDC-125878] — lower, -7.507%
- O=C(Nc1ccc(Oc2ccccc2)cc1)N1CCC(CCN2CCC(c3c[nH]c4ccccc34)CC2)CC1 [TCMDC-140190] — higher, 106%
- FC(F)(F)c1ccc(NC(=S)N2CCC(CCN3CCC(c4c[nH]c5ccccc45)CC3)CC2)cc1 [TCMDC-140188] — higher, 107.1%
- O=C(Nc1ccc(Oc2ccccc2)cc1)N1CCC(CN2CCC(c3c[nH]c4ccccc34)CC2)CC1 [TCMDC-140194] — higher, 35.38%
- O=C(Nc1cc(C(F)(F)F)cc(C(F)(F)F)c1)N1CCC(CN2CCC(c3c[nH]c4ccccc34)CC2)CC1 [TCMDC-140192] — higher, -4.081%
- O=C(Nc1ccc(Cl)c(Cl)c1)N1CCC(CN2CCC(c3c[nH]c4ccccc34)CC2)CC1 [TCMDC-140195] — lower, -22.77%
- FC(F)(F)c1ccc(NC(=S)N2CCC(CN3CCC(c4c[nH]c5ccccc45)CC3)CC2)cc1 [TCMDC-140191] — higher, 5.954%
- O=C(Nc1cc(C(F)(F)F)cc(C(F)(F)F)c1)N1CCC(CCN2CCC(c3c[nH]c4ccccc34)CC2)CC1 [TCMDC-140189] — higher, 108.5%
- CN(C)CCc1c[nH]c2ccc(C(=O)Nc3ccc(-c4ccncc4)cc3)cc12 [TCMDC-132057] — higher, 19.3%
- COc1ccc2nccc([C@@H](O)CN3CCC(NC(=O)c4ccc(CN5CCN(c6cccc(C)c6)CC5C)cc4)CC3)c2c1 (some centres unmarked) [TCMDC-140999] — lower, -29.97%
- CC1(C)N=C(N)N=C(N)N1OCCSCc1cc(Cl)sc1Cl [TCMDC-131620] — higher, 30.29%
- O=S(=O)(NCCN1CCCC1)c1ccc(-c2ccc(CNCc3ccsc3)cc2)cc1 [TCMDC-132281] — higher, 102.2%
- O=S(=O)(NCCN1CCCC1)c1cccc(-c2ccc(CNCc3ccsc3)cc2)c1 [TCMDC-132290] — higher, 92.71%
- O=S(=O)(NCCN1CCCC1)c1cccc(-c2cccc(CNCc3ccsc3)c2)c1 [TCMDC-132277] — higher, 89.41%
- CCN1CCN(c2cc(C)c3cc(NC(=O)c4ccc([N+](=O)[O-])c(C)c4)ccc3n2)CC1 [TCMDC-125576] — higher, 24.57%
- CC(C)(CNCCOc1ccc(Cl)cc1)c1nc(-c2ccc(Cl)c(O)c2)c(-c2ccnc(N)n2)[nH]1 [TCMDC-141161] — higher, 36.73%
- Cc1cccc2[nH]c(=O)c([N+](=O)[O-])c(O)c12 [TCMDC-131384] — lower, -28.29%
- CN(C)CCC=C1c2ccccc2Sc2c(O)cc(Cl)cc21 [TCMDC-123466] — lower, -77.93%
- N#Cc1cccc(Nc2ncc3c(-c4cccc(NC(=O)Cc5cccc(Cl)c5)c4)c[nH]c3n2)c1 [TCMDC-134682] — higher, 19.68%
- CCn1ccc2c(N3CCCC3=O)cc(C(=O)N[C@@H](Cc3ccccc3)[C@H](O)CNC(C)(C)CCCC(C)C)cc21 [TCMDC-135313] — higher, 55.34%
- CCn1ccc2c(N3CCCC3=O)cc(C(=O)N[C@@H](Cc3ccccc3)[C@H](O)CNC3CCCCC3)cc21 [TCMDC-135316] — higher, 7.868%
- CCn1ccc2c(N3CCCS3(=O)=O)cc(C(=O)N[C@@H](Cc3ccccc3)[C@H](O)CNC(C)(C)CCCC(C)C)cc21 [TCMDC-135312] — higher, 65.79%
- CCn1ccc2c(N3CCCC3=O)cc(C(=O)N[C@@H](Cc3ccccc3)[C@H](O)CNCc3cccc(OC)c3)cc21 [TCMDC-134129] — higher, 8.959%
- CCn1ccc2c(N3CCCCS3(=O)=O)cc(C(=O)N[C@@H](Cc3ccccc3)[C@H](O)CNC(C)(C)CCCC(C)C)cc21 [TCMDC-135311] — higher, 61.66%
- CNC(=O)c1cncc(/C=C/c2ccccc2S(N)(=O)=O)c1 [TCMDC-138266] — higher, 49.76%
- C[C@H](NC(=O)c1c(OC2CN(C(c3ccccc3)c3ccccc3)C2)c(-c2ccccc2)nc2ccccc12)C1CCCCC1 [TCMDC-135543] — lower, -26.28%
- CS(=O)(=O)O.Nc1nc(NCC2CCC(CNS(=O)(=O)c3cccc4ccccc34)CC2)nc2ccccc12 (centres unmarked) [TCMDC-124251] — higher, -1.432%
- COC(=O)C(Cc1ccccc1)C(CSCc1ccc(OC)cc1)C(=O)N[C@@H](C(=O)OC(C)(C)C)c1ccc(C(C)(C)C)cc1 (some centres unmarked) [TCMDC-131235] — higher, 8.806%
- CC(C)(C)OC(=O)c1c(NC(=O)/C=C/c2ccc(O)c(O)c2)sc2c1CCCC2 [TCMDC-131558] — lower, -45.09%
- CC=Cc1cc(Cc2cnc(N)nc2N)cc(CCC)c1OC [TCMDC-137634] — higher, -1.983%
- CCOc1cc(Cc2cnc(N)nc2N)cc(OCC)c1OCCCCC(=O)OC [TCMDC-137176] — lower, -10.63%
- CCN(CC)CCn1c(=N)n(CC(=O)c2ccc(-c3ccccc3)cc2)c2ccccc21 [TCMDC-124026] — higher, 67.24%
- CC(C)(C)c1ccc(Cn2c(=N)n(CC(=O)c3ccc(-c4ccccc4)cc3)c3ccccc32)cc1 [TCMDC-124030] — higher, 98.24%
- CCN(CC)c1ccc(C(=O)Cn2ccc(=N)cc2)cc1 [TCMDC-139029] — higher, -2.203%
- CCOCc1cn(CC(=O)c2ccc(-c3ccccc3)cc2)c(C)nc1=N [TCMDC-124243] — lower, -19.83%
- CC(C)(C)c1ccc(Cn2nc(C(=O)N3CCN(C(=O)C4CCCO4)CC3)c3ccccc32)cc1 (centres unmarked) [TCMDC-134381] — higher, -2.653%
